# From paper PMC7826789 (International Journal of Molecular Sciences, 2021)
compound,measurement,setting,value
Cc1cccc(CC(=O)N2CCc3c2ccc(-c2cn(C)c4ncnc(N)c24)c3F)n1 [GSK2656157],Kinases covered,EIF2AK3,EIF2AK3
Cn1cc(-c2ccc3c(c2)CCN3C(=O)Cc2cccc(C(F)(F)F)c2)c2c(N)ncnc21 [GSK2606414],Kinases covered,EIF2AK3,EIF2AK3
COC(=O)Nc1nc2ccc(Oc3ccc(NC(=O)Nc4cc(C(F)(F)F)ccc4F)cc3)cc2s1.Cl [GW693917A],Kinases covered,EPHA2,EPHA2
COc1cc2ncnc(Nc3cccc(Cl)c3F)c2cc1O[C@H]1CC[C@@]2(CC1)NCCNC2=O [BI00113608],Kinases covered,EPHA6,EPHA6
same,Kinases covered,EPHB4,EPHB4
COc1cc2ncnc(Nc3cccc(Cl)c3F)c2cc1O[C@H]1CC[C@H]([C@@H]2NCCNC2=O)CC1 [BI00133844],Kinases covered,EPHA6,EPHA6
same,Kinases covered,EPHB4,EPHB4
COC(=O)C(NC(=O)NC1CCN(c2ccnc(Nc3ccc(F)cc3)n2)C1)c1ccccc1 (centres unmarked) [GSK1379712],Kinases covered,EPHB6,EPHB6
Cn1ccc(-c2cccc(Nc3ccnc4cc(-c5nccs5)ccc34)c2)n1 [GW525701],Kinases covered,EPHB6,EPHB6
C=CC(=O)Nc1cc(-c2nn(C3CCC(N4CCN(C(C)=O)CC4)CC3)c3ncnc(N)c23)ccc1Oc1ccccc1 (centres unmarked) [TX-85-1],Kinases covered,ERBB3,ERBB3
Cc1cc(NC(=O)c2cccc(NC(=O)/C=C/CN(C)C)c2)ccc1Nc1nccc(-c2cccnc2)n1 [JNK-IN-7],Kinases covered,ERK3,ERK3
